From PubChem BioAssay AID504534 (National Center for Advancing Translational Sciences (NCATS), 2011) come the findings set out here.

The structures appear in SMILES notation. Results filed as inconclusive are left out. Entries that show only a call come without a potency. Active and inactive are the calls of the source. Calls come from the whole dose curve; as a rule, active = well fitted curve in the direction sought with a large enough effect; inconclusive = small, poorly fitted or top-dose-only effect, or another doubt; inactive = no such curve, though single readings can be large or run the other way.
Potency is the fitted concentration of half-maximal effect.

This assay in a line: Secondary Assay for Inhibitors of Human Cdc-like kinase 4 (Clk4): HEK-293 Cell Viability Assay.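 Note: cytotoxic hits lower the ATP light signal so activity reflects loss of viability.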 The settings on record: HEK-293 viability, ATP luminescence (CellTiter-Glo), 24/48 h; series mostly up to 46.1 µM. The method, then:
NIH Molecular Libraries Probe Production Centers Network [MLPCN] NIH Chemical Genomics Center [NCGC] MLPCN Grant: 1R03MH084827-01 Assay Submitter (PI): Tom Misteli NCGC Assay Overview: Cytotoxicity of the active compounds in the Clk4 screens was assessed using the CellTiter-Glo Luminescent Cell Viability Assay kit (Promega, USA) in the HEK-293 (ATCC) cell line. CellTiter-Glo measures the intracellular ATP present in metabolically active cells using Ultra-Glo as the luciferase to detect ATP levels. In brief, the luciferase in the buffer catalyzes the oxidation of luciferin to oxyluciferin and light which is dependent on ATP. […] Wells treated with various concentrations of cycloheximide (Sigma) and DMSO, and wells with media alone were used as positive and negative controls, respectively. […] [1] http://www.promega.com/tbs/tb288/tb288.pdf
NCGC Assay Protocol Summary: HEK-293 cells were grown in a flask up to 80% confluence. Cells were trypsinized, washed, and resuspended in MEM Eagle + 10% FBS + 1% pen-strep media at a concentration of 120 cells/uL. Five uL/well of cell solution was dispensed into a 1536-well assay plates (Greiner, solid white medium-binding plates) with Aurora Discovery BioRAPTR Flying Reagent Dispenser (FRD; Beckton-Dickenson). Cells were pre-incubated at 37 degree Celsius, 5% CO2 for four hours. Compound and control solutions (23nL) were then transferred to the assay plate using the Kalypsys 1536-pin tool. Assay plates were re- incubated at 37 degree Celsius, 5% CO2. After 24 or 48 hours, five uL of CellTiter Glo detection reagent was added. Luminescence signal was read with Perkin Elmer ViewLux plate reader after 30 min room temperature incubation.
A general note: Cellular ATP, detected with luciferase, serves as a proxy for viable cell number.
`Cc1ccc(CNc2ncnc3ccc(-c4ccc([C@@H](C)O)o4)cc23)o1`: the Potency entry is “inactive”.

Regarding `c1c[nH]c(CNc2ncnc3ccc(-c4ccoc4)cc23)n1`, the Potency entry was “inactive”.

With `CN(C)CCNc1ncnc2ccc(-c3ccc4c(c3)OCO4)cc12`, the Potency entry is “inactive”.

Take `Cn1ccc2cc(-c3ccc4ncnc(NCc5cccc(F)c5)c4c3)ccc21`: the Potency entry was “inactive”.

Turning to `Cc1ccc(CNc2ncnc3cc(-c4ccc5c(c4)OCO5)ccc23)o1`, the Potency result was “inactive”.

On to `Cc1csc(CNc2ncnc3ccc(-c4ccc(C(C)O)o4)cc23)n1` (stereo not given), for which the Potency entry is “inactive”.

Consider `Cc1occc1-c1ccc2ncnc(NCc3ncc[nH]3)c2c1`, for which the Potency result is “inactive”.

Consider `CN(C)CCCNc1ncnc2ccc(-c3ccc4c(c3)OCO4)cc12`, for which the Potency entry is “inactive”.

Consider `c1csc(CNc2ncnc3ccc(-c4ccc5c(c4)OCO5)cc23)n1`, for which the Potency result is “inactive”.

On to `Cn1ccc2cc(-c3ccc4ncnc(NCc5cccs5)c4c3)ccc21`, for which the Potency entry was “inactive”.

For `CCCN(Cc1cccs1)c1ncnc2ccc(-c3ccc4c(c3)OCO4)cc12`, the Potency result is “inactive”.

Take `CN(Cc1cncn1C)c1ncnc2ccc(-c3ccc4c(c3)OCO4)cc12`: the Potency result was “inactive”.

For the molecule `Cc1nc(CCN(C)c2ncnc3ccc(-c4ccc5c(c4)OCO5)cc23)cs1`, the Potency entry is “inactive”.

For `Cn1ccc2cc(-c3ccc4ncnc(NCc5cccnc5)c4c3)ccc21`, the Potency result is “inactive”.

`CCOC(=O)c1ccc(-c2ccc3ncnc(NCc4cccs4)c3c2)o1`: the Potency entry is “inactive”.

In the case of `CCOC(=O)c1ccc(-c2ccc3ncnc(NCCc4cnc[nH]4)c3c2)o1`, the Potency entry is “inactive”.

Turning to `CCOC(=O)c1ccoc1-c1ccc2ncnc(NCc3ncc[nH]3)c2c1`, the Potency entry is “inactive”.

With `Cc1cccc(CNc2ncnc3ccc(-c4cccc(Cl)c4)cc23)c1`, the Potency entry is “inactive”.

Regarding `CN(CC1CCCCO1)c1ncnc2ccc(-c3ccc4c(c3)OCO4)cc12` (stereo not given), the Potency entry is “inactive”.

Consider `CC(Nc1ncnc2ccc(-c3ccc4c(c3)OCO4)cc12)c1ccco1` (stereo not given), for which the Potency entry was “inactive”.

For the molecule `Cc1csc(CNc2ncnc3ccc(-c4ccoc4)cc23)c1`, the Potency result is “inactive”.

For the molecule `CCN(CCc1cn(C)cn1)c1ncnc2ccc(-c3ccc4c(c3)OCO4)cc12`, the Potency entry was “inactive”.

Take `c1nc(NCCc2cnc[nH]2)c2ccc(-c3ccc4c(c3)OCO4)cc2n1`: the Potency result was “inactive”.

For the molecule `COc1cccc(Nc2ncc3nc(-c4cn(C)c5ccccc45)c(=O)n(CCC#N)c3n2)c1`, the Potency was 7.91 µM (active).

Regarding `Cc1cc(CNc2ncnc3ccc(-c4ccc5c(c4)OCO5)cc23)c(C)o1`, the Potency result is “inactive”.

For the molecule `Cc1csc(CNc2ncnc3ccc(-c4ccc5c(c4)OCO5)cc23)n1`, the Potency result is “inactive”.

For `Cc1ccsc1CN(C)c1ncnc2ccc(-c3ccc(COC(=O)N(C)C)o3)cc12`, the Potency entry was “inactive”.

`O=C(O)c1ccc(-c2ccc3ncnc(NCCc4cnc[nH]4)c3c2)o1`: the Potency result was “inactive”.

Consider `CCOC(=O)c1ccc(-c2ccc3ncnc(NCc4ccc(C)o4)c3c2)o1`, for which the Potency result was “inactive”.

On to `Cc1cccc(CNc2ncnc3ccc(-c4ccc5c(c4)OCO5)cc23)c1`, for which the Potency entry is “inactive”.

Consider `c1csc(CNc2ncnc3ccc(-c4ccc5c(c4)OCCO5)cc23)c1`, for which the Potency result is “inactive”.

As to `Fc1cccc(CNc2ncnc3ccc(-c4cccnc4)cc23)c1`, the Potency entry is “inactive”.

In the case of `c1nc(NCC2CCCCC2)c2cc(-c3ccc4c(c3)OCO4)ccc2n1`, the Potency result was “inactive”.

Turning to `CC(O)c1ccc(-c2ccc3ncnc(NCCc4cnc[nH]4)c3c2)o1` (stereo not given), the Potency result is “inactive”.

As for `Cc1nc(CCNc2ncnc3ccc(-c4ccc5c(c4)OCO5)cc23)cs1`, the Potency result was “inactive”.

As to `CCN1/C(=C/C(C)=O)Sc2ccc(OC)cc21`, the Potency result was “inactive”.

For the molecule `CN1CCCC1CCNc1ncnc2ccc(-c3ccc4c(c3)OCO4)cc12` (stereo not given), the Potency result was “inactive”.

Consider `Cc1ccsc1CN(C)c1ncnc2ccc(-c3ccc([C@@H](C)O)o3)cc12`, for which the Potency result was “inactive”.

Take `CCOC(=O)c1ccoc1-c1ccc2ncnc(NCc3csc(C)n3)c2c1`: the Potency entry was “inactive”.

As for `Cn1cncc1CNc1ncnc2ccc(-c3ccc4c(c3)OCO4)cc12`, the Potency result was “inactive”.
